This is one part of a sample in which hits are shown more often than they occur.
RE007 growth inh = less growth of the S. pombe RE007 Vpr strain; S. pombe RE007 Vpr strain, BacTiter-Glo ATP luminescence, 24 h; Potency, µM (series often up to 92.2 µM), for inactives: top-dose activity change, negative = less growth, hits mostly inhibitors; actives 0.21% (n = 360,000); AID 651644; active = well fitted falling curve with a large enough effect; inconclusive = small, poorly fitted or top-dose-only effect; inactive = no such curve, though single readings can be large or run the other way; also: potency is read from the fitted curve at half-maximal effect; % is scaled to controls: 0 for no effect and ±100 for the full control effect; nearly all actives have a fitted effect of over 50% in size
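Fission yeast strain RE007, carrying one chromosomally integrated HIV-1 vpr copy, was seeded at OD 0.01 in PMG+AL medium with 23 nL pinned compound. After 24 h at 30 °C and 99% humidity, viability was read by BacTiter-Glo luminescence.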
Cycloheximide cs = affects cycloheximide protein synthesis inhibition readout, counter-screen | cell reporter, cycloheximide protein synthesis inhibition counterscreen | max response, % | actives 12% (n = 300,000) | AID 2314; in the data active = max response mostly above about 13%, no sharp cut-off; inactive = mostly below about 14%; also: read at 38.3 µM for the half of the compounds with a filed dose; 0% is about no effect
Shiga inhibitor = Shiga toxin inhibition; Vero cells, Shiga toxin protein synthesis inhibition reporter; inhibition, % at 38.7 µM; actives 9.2% (n = 290,000); AID 2315; in the data active = inhibition mostly above about 28%, no sharp cut-off; inactive = mostly below about 43%; also: 0% is about no effect
FBPA Giardia inh = Giardia lamblia aldolase inhibition; Potency, µM (highest dose often 59.6 µM), inactives show at the top dose activity, negative = inhibition, actives largely listed as inhibitors; AID 2451; actives 0.71% (n = 290,000); purified Giardia FBPA; also: potency is read from the fitted curve at half-maximal effect; % is scaled to controls: 0 for no effect and ±100 for the full control effect; nearly all actives have a fitted effect of over 55% in size
Target sequence (A8B2U2 whole entry, looked up): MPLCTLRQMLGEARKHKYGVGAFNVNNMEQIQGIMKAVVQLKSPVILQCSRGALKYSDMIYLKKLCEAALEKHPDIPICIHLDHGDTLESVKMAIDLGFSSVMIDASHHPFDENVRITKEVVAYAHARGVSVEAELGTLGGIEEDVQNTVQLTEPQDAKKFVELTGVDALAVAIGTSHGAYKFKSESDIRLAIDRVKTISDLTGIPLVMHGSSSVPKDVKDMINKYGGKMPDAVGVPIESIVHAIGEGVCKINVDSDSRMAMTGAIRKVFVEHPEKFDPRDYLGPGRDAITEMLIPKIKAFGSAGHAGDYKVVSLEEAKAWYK
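Giardia FBPA (40 nM reagent) was preincubated 10 min at RT with compound (up to 57.5 uM final), then substrate plus GAPDH/TPI/NAD/arsenate coupling system with diaphorase/resazurin was added; resorufin fluorescence (525/598 nm) was read after 20 min.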
Tb PYK inh = T. brucei pyruvate kinase inhibition; TbPYK enzyme, Kinase-Glo Plus ATP luminescence, 45 min; actives 0.12% (n = 410,000); AID 624173; Q57TT1; Potency, µM (top dose mostly 76.8 µM), inactives show top-dose activity, negative = inhibition, most hits filed as inhibitors; also: potency is read from the fitted curve at half-maximal effect; % is scaled to controls: 0 for no effect and ±100 for the full control effect; nearly all actives have a fitted effect of over 50% in size
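T. brucei PYK with substrate was exposed to pin-transferred compounds across a concentration series, then started with 130 uM ADP (final). After 45 min at room temperature, Kinase-Glo Plus luminescence was read, normalized and curve-fitted.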
LmPK inhibitor = blocks Leishmania mexicana pyruvate kinase activity | Potency, µM (doses to about 57.5 µM), inactives show at the top dose activity change, negative = inhibition, hits mostly inhibitors | actives 0.37% (n = 290,000) | purified LmPK, Kinase-Glo ATP luminescence, 1 h | AID 1721; also: potency is read from the fitted curve at half-maximal effect; % is scaled to controls: 0 for no effect and ±100 for the full control effect
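In 50 mM imidazole pH 7.2 with 7 mM MgCl2, LmPK (0.1 nM) turned over PEP (0.5 mM) and ADP (0.1 mM) for 1 h at room temperature. Luciferase read-out of ATP.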
An asterisk follows results filed as active; ? = inconclusive; nt = no result given. Unless noted, calls follow the shape of the dose curve; as a rule, active = well fitted curve in the direction sought with a large enough effect; inconclusive = small, poorly fitted or top-dose-only effect, or another doubt; inactive = no such curve, though single readings can be large; an effect the other way counts as inactive or inconclusive.

SMILES	RE007 growth inh	Cycloheximide cs	Shiga inhibitor	FBPA Giardia inh	Tb PYK inh	LmPK inhibitor
CC(=O)c1cccc(NC(=O)CN2C(=O)c3cccnc3Sc3ccccc32)c1	nt	nt	nt	nt	-1%	nt
CC1=NN(c2ccccc2)C(=O)C1N=Nc1ccc(N)cc1 (centres undefined)	?	55*	80*	?	-16%	-15%
Cc1ccc(C(NC(=O)CN2C(=O)NC3(CCCC3)C2=O)c2ccccc2)cc1 (centres undefined)	6%	nt	nt	nt	0%	nt
O=C(Nc1cc2c(cc1Cl)OCCO2)c1ccco1	-10%	28*	93*	-2%	1%	-12%
COc1ccc(NCc2n[nH]c(=O)c3ccccc23)cc1	-10%	15*	19	?	-17%	-3%
Cc1nc2sc(C(N)=O)c(N)c2c(C)c1CC(=O)c1ccccc1	10%	30*	92*	-29%	-22%	-2%
c1ccc(-c2nnc(-c3ccncc3)o2)cc1	-11%	40*	79	7%	0%	?
O=C(Oc1ccccc1)c1cc2ccccc2o1	-9%	8	12	0%	-10%	-27%
Cc1c(/C=N/Nc2nc3ccccc3[nH]2)c2ccccc2n1C	-14%	24*	76*	-21%	-1%	3%
COc1ccc(S(=O)(=O)N2CCC(N3CCN(c4ccccc4OC)CC3)CC2)cc1	2%	-1	3	?	5%	-1%
COc1ccc(N/N=C/c2c(O)n(-c3cccc(C)c3)c(=O)[nH]c2=O)cc1	17%	18*	48	-25%	-14%	4%
O=[N+]([O-])c1cc(CN2CCCC2)c2cccnc2c1O	-9%	-4	-4	18µM*	2%	-1%
C#CCO[C@@H]1C[C@H](n2cnc3c(NC(=O)c4ccccc4)ncnc32)O[C@@H]1CO	7%	21*	39	0%	-2%	-6%
Cc1ccc(C2=NN=C(NC(=O)CSc3nncn3C)SC2)cc1	-12%	9	-3	-10%	?	-5%
Cn1c(SCc2ccc(F)cc2)nnc1-c1cccs1	5%	46*	62	10%	6%	-7%
Cc1ccc(NC(=O)c2cccc3cccnc23)cc1	-26%	35*	111*	4%	-2%	-5%
Nc1nnc(CC(=O)N/N=C/c2ccc(-c3cccc(C(=O)O)c3)o2)s1	8%	61*	142*	-15%	2%	-5%
Nc1nnc(-c2ccccc2F)s1	-4%	21*	86*	2%	-5%	3%
CNC(=O)/C(=C\c1ccc2c(c1)OCO2)NC(=O)c1ccc(Br)cc1	-1%	-3	-5	3%	-4%	0%
O=C(OCC(=O)N1CCc2ccccc21)C1=COCCO1	2%	37*	56*	-8%	-10%	-4%
COc1ccc(-c2nc3sc(CCNC(=O)c4ccc(Br)o4)c(C)n3n2)cc1	nt	nt	nt	nt	3%	nt
CCCCC(=O)N/N=C(\C)CC(=O)Nc1ccccc1Br	-3%	1	17	3%	6%	0%
CCN(CC)S(=O)(=O)c1ccc(C)c(C(=O)Oc2cccc(-c3cnc4ccccc4n3)c2)c1	-3%	4	11	-2%	0%	0%
CC1(C)Cc2c(cnn2-c2ccc(F)cc2)C(NC(=O)CCN2CCCCC2=O)C1 (centres undefined)	-21%	9	29	nt	5%	-10%
Cc1cccc(NC(=O)CSc2ncnc3sc(C)c(C)c23)n1	-18%	-2	-7	nt	4%	-8%
SMILES	RE007 growth inh	Cycloheximide cs	Shiga inhibitor	FBPA Giardia inh	Tb PYK inh	LmPK inhibitor
Cc1ccc(NC(=O)c2nc(S(C)(=O)=O)ncc2N(Cc2ccco2)Cc2ccco2)cc1	nt	nt	nt	nt	1%	nt
COc1ccc(/C=N/Nc2nc(Nc3ccccc3)nc(N3CCCCC3)n2)cc1OC	-9%	34*	147*	-6%	3%	1%
COc1ccc(NC(=O)CSc2nnc(-c3ccc(C)cc3)o2)cc1	nt	nt	nt	nt	7%	nt
Cc1cc(C)cc(Nc2ccc(C(=O)O)cc2N)c1	-14%	52*	48*	2%	-10%	-1%
CCCCC1CCC(c2nc(-c3cccnc3)no2)CC1 (centres undefined)	8%	15	-16	0%	0%	16%
COc1ccc(N(C(=O)c2ccc(C(C)(C)C)cc2)S(=O)(=O)c2ccc(Cl)cc2)cc1	nt	nt	nt	nt	-7%	nt
COc1ccc(OC)c(C2CC(=O)N(c3cccc(C)c3)C3=C2C(=O)OC3)c1 (centres undefined)	nt	nt	nt	nt	-4%	nt
CCCN(CCC)C(=O)Cn1c(=O)n(-c2ccccc2)c(=O)c2c3c(sc21)CCCC3	nt	nt	nt	nt	-1%	nt
O=S(=O)(Nc1ccc(-c2nc3cccnc3s2)cc1)c1ccccc1F	5%	50*	92*	2%	-6%	-5%
CCCc1cc(C(=O)NCc2ccc(OC)cc2)no1	9%	21*	77*	-1%	4%	-11%
CCCC(C)NC(=O)c1sc2nc3n(c(=O)c2c1C)CCC3 (centres undefined)	20%	17*	29	3%	4%	0%
Cc1ccc(OCCn2cnc3c2c(=O)n(C)c(=O)n3C)cc1	7%	-5	31	1%	1%	2%
Cc1ccccc1-c1nnc(CN2CCC(C)CC2)o1	6%	27*	71*	-4%	6%	0%
COc1ccc(N=C2S/C(=C\c3cc(C)n(C)c3C)C(=O)N2C)cc1	-4%	-1	-13	-15%	-14%	-3%
CCOc1ccc(C2C(C(=O)c3ccco3)=C(O)C(=O)N2CCN2CCOCC2)cc1OCC (centres undefined)	9%	5	-4	-21%	2%	-3%
CC(=O)c1c(C)[nH]c(C(=O)Nc2nc(-c3ccc(-c4ccccc4)cc3)cs2)c1C	nt	11	64*	-3%	2%	-3%
COc1ccc(NC(=O)c2ccc(-n3nc(C)cc3C)cc2)cc1OC	2%	2	-10	0%	5%	-1%
CC(C)(C)NC(=O)c1cc2c(ccc3ccccc32)oc1=O	-8%	27*	nt	1%	3%	2%
O=C(CCS(=O)(=O)Cc1ccc(Cl)cc1)NCCc1ccccc1	11%	19*	15	7%	1%	-4%
O=C(Oc1c(Br)cc(Br)c2cccnc12)N1CCCCC1	-6%	32*	24	2%	4%	-6%
O=C1c2ccccc2C(=O)C1c1ccc(Cl)cc1	-9%	27*	47	nt	2%	-15%
c1ccc(-c2nnc(C3CC(c4ccncc4)=NO3)o2)cc1 (centres undefined)	12%	nt	nt	nt	1%	nt
CNC(=S)SCCOc1ccc(C)cc1	-10%	-6	-7	0%	2%	0%
O=C(CN1C(=O)NC2(CCc3ccccc32)C1=O)NCC(=O)Nc1ccc(F)cc1 (centres undefined)	1%	nt	nt	nt	-2%	nt
CCOc1ccc(-c2nc3ccccc3c(=O)o2)cc1	-8%	15*	21	-2%	-9%	?
COc1cccc(/C=C2\C(=O)C(=O)c3ccccc32)c1	11%	21*	77	-11%	?	0%

High-throughput results from PubChem.
